Among the data in PubChem BioAssay (EPA / NIEHS) are outcome and AC50 values, retold here.

Each structure is given as a SMILES string. Results filed as inconclusive are left out. The source made the active and inactive calls. How the source made its calls: active means hit-call score of the fitted dose curve at least 0.9, where 1 is the maximum; inconclusive means response in the unintended direction; inactive means score below 0.9.

Read-out in the experiment: sulfotransferase (SULT2A), SULT2A1 (gene 6822)
The experiment in a line: CLD_SULT2A_48hr: CellzDirect (CLD) Gene Expression Assay for sulfotransferase (SULT2A) at 48 hours (AID 2283710).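 Further: hits raise SULT2A1 transcript above the 0.2% DMSO vehicle baseline.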 As for the experimental part:
CLD_48hr is a cell-based, multiplexed-readout assay that uses hepatocyte, a human liver primary cell, with measurements taken at 48 hours after chemical dosing in a 96-well plate.CLD_SULT2A_48hr is one of 16 assay component(s) measured or calculated from the CLD_48hr assay. It is designed to make measurements of mRNA induction, a form of inducible reporter, as detected with chemiluminescence signals by Quantitative Nuclease Protection Assay (qNPA) technology.Data from the assay component CLD_SULT2A_48hr was analyzed at the endpoint, CLD_SULT2A_48hr, in the positive analysis fitting direction relative to DMSO as the negative control and baseline of activity. Using a type of inducible reporter, gain-of-signal activity can be used to understand changes in the reporter gene as they relate to the gene SULT2A1. Furthermore, this assay endpoint can be referred to as a primary readout. To generalize the intended target to other relatable targets, this assay endpoint is annotated to the transferase intended target family, where subfamily is sulfotransferase.
Human hepatocyte cultures were treated daily for two consecutive days with fresh dosing solutions containing appropriate concentrations of the 320 ToxCast chemicals (chemical identities were blinded to CellzDirect and other ToxCast collaborators), vehicle control (0.2% DMSO), and positive control inducers as summarized in Table 1. Due to the large number of treatment groups and chemicals examined, the ToxCast chemicals were divided into two groups (spanning two independent cultures of hepatocytes from separate donor preparations (Hu778: ToxCast plates 1 and 2; Hu776: ToxCast plates 3 and 4). Each preparation of human hepatocyte cultures was treated with respective vehicle control, medium only control, set of six positive controls/reference chemicals for the five hepatic receptor pathways, and a subset of eight of the ToxCast chemicals (indoxacarb, pyrithiobac-sodium, norflurazon, cyhalofop-butyl, methomyl, thiram, acetochlor, and propiconazole). These replicate data, coupled with internal replicates designed within the blinded ToxCast chemical library, provided additional data to evaluate interindividual differences between hepatocyte preparations and their potential impact on chemical profiles.Cell morphology and integrity were evaluated using phase-contrast microscopy as an indicator of hepatocyte cell health (Tyson & Green, 1987). Cultures for each treatment group (i.e., media, vehicle [0.2% DMSO], positive control inducers [multiple concentrations], and the ToxCast chemicals [multiple concentrations]) were observed and cell morphology was assessed relative to vehicle control cultures at each harvest time point (0, 6, 24, or 48 h). […] Images were evaluated at the conclusion of the study to assess changes in cell integrity and account for the effects of chemical exposure on uncharacteristic changes in concentration-dependent gene expression profiles. The results from these determinations of apparent cytotoxicity were annotated (yes/no) alongside the corresponding qNPA data for reference.At the conclusion of each treatment period, hepatocyte cultures (96-well) were washed with 1 volume of HBSS, lysed by addition of 25 ul ArrayPlate lysis buffer (HTG, Tucson, AZ), and 70 ul/well of Denaturation Oil, denatured by incubation at 95C for 10 min, and frozen at approximately -70C until analysis by nuclease protection assay (qNPA) (Roberts et al., 2007). For qNPA analysis, cell lysates were thawed at 50C for approximately 30 min, qNPA probes were added, and samples were incubated at 95C for 10 min to begin the detection process by denaturing the target RNA, dissociating the duplexes and secondary structure hybridization. At the conclusion of the hybridization period, S1 nuclease reagent was added to each sample to digest all nonprotected nucleotides at 50C for 60-90 min. […]
Turning to `Oc1ccc(Cl)cc1Cc1ccccc1`, the outcome was inactive.

Consider `CCOC1Oc2ccc(OS(C)(=O)=O)cc2C1(C)C` (stereo not drawn), for which the outcome was inactive.

As for `COP(=S)(OC)Oc1ccc([N+](=O)[O-])cc1`, the outcome was inactive.

For `O=C(Nc1ccccc1)Nc1cnns1`, the AC50 is 6.28 µM (active).

As to `O=C(O)C(F)(F)C(F)(F)C(F)(F)C(F)(F)C(F)(F)C(F)(F)C(F)(F)F`, the compound was called inactive.

As for `C[C@H]1[C@H](c2ccc(Cl)cc2)SC(=O)N1C(=O)NC1CCCCC1`, the call was inactive.

For `CC(C)(C)C(O)C(Oc1ccc(Cl)cc1)n1cncn1` (stereo not drawn), the AC50 is 7.18 µM (active).

On to `CNC(=O)Oc1ccccc1OC(C)C`, for which the compound was classed as inactive.

Consider `Clc1ccccc1-c1nnc(-c2ccccc2Cl)nn1`, for which the result was inactive.

Take `COc1cc(OC)nc(NC(=O)NS(=O)(=O)c2cc(NC=O)ccc2C(=O)N(C)C)n1`: the call was inactive.

Turning to `CN1CSC(=S)N(C)C1`, the compound was called inactive.

Consider `CC(C)N(C(=O)COc1nnc(C(F)(F)F)s1)c1ccc(F)cc1`, for which the compound was called inactive.

As for `CCC(C)(NC(=O)c1cc(Cl)c(C)c(Cl)c1)C(=O)CCl` (stereo not drawn), the compound was classed as inactive.

On to `CNC(=O)/C=C(\C)OP(=O)(OC)OC`, for which the result was inactive.

Consider `O=S1OCC2C(CO1)C1(Cl)C(Cl)=C(Cl)C2(Cl)C1(Cl)Cl` (stereo not drawn), for which the compound was called inactive.

With `CCCN(CCC)c1c([N+](=O)[O-])cc(C(F)(F)F)cc1[N+](=O)[O-]`, the result was inactive.

Turning to `Cc1[nH]c(=O)n(C(C)(C)C)c(=O)c1Cl`, the outcome was inactive.

`CC1(c2ccc(Oc3ccccc3)cc2)OC(=O)N(Nc2ccccc2)C1=O` (stereo not drawn): the half-maximal activity concentration (AC50) is 1.89 µM (active).

With `O=C(O)CCCOc1ccc(Cl)cc1Cl`, the outcome was inactive.

Turning to `CCS(=O)(=O)c1cccnc1S(=O)(=O)NC(=O)Nc1nc(OC)cc(OC)n1`, the call was inactive.

Take `COC(=O)c1ccccc1S(=O)(=O)NC(=O)N(C)c1nc(C)nc(OC)n1`: the compound was classed as inactive.

With `CCC(C)Nc1c([N+](=O)[O-])cc(C(C)(C)C)cc1[N+](=O)[O-]` (stereo not drawn), the AC50 is 1.14 µM (active).

Regarding `COP(=O)(OC)OC=C(Cl)Cl`, the compound was called inactive.

As for `COc1nn(CSP(=S)(OC)OC)c(=O)s1`, the outcome was inactive.

`CC1(C)C(C=C(Cl)Cl)C1C(=O)OC(C#N)c1ccc(F)c(Oc2ccccc2)c1` (stereo not drawn): the result was inactive.

For the compound `CCN(CC)C(=O)SCc1ccc(Cl)cc1`, the result was inactive.

For `CCc1ccc(C(=O)NN(C(=O)c2cc(C)cc(C)c2)C(C)(C)C)cc1`, the outcome was inactive.

Take `O=S(=O)(O)C(F)(F)C(F)(F)C(F)(F)C(F)(F)C(F)(F)C(F)(F)C(F)(F)C(F)(F)F`: the compound was called inactive.

Turning to `CCC(C)(C)C(=O)OC1=C(c2ccc(Cl)cc2Cl)C(=O)OC12CCCCC2`, the compound was called inactive.

On to `CC(C)(C)C(O)/C(=C\c1ccc(Cl)cc1Cl)n1cncn1` (stereo not drawn), for which the call was inactive.

Consider `Oc1cc(Cl)ccc1Oc1ccc(Cl)cc1Cl`, for which the compound was called inactive.

For the compound `N#Cc1c(Cl)c(Cl)c(Cl)c(C#N)c1Cl`, the call was inactive.

For `O=[N+]([O-])c1c(Cl)c(Cl)c(Cl)c(Cl)c1Cl`, the result was inactive.

On to `Cc1cc(C)nc(NC(=O)NS(=O)(=O)c2ccccc2C(=O)OC2COC2)n1`, for which the compound was called inactive.

With `C#CCN1C(=O)COc2cc(F)c(N3C(=O)C4=C(CCCC4)C3=O)cc21`, the concentration at half-maximal activity (AC50) was 3.49 µM (active).

For `O=C(NC(=O)c1c(F)cccc1F)Nc1ccc(OC(F)(F)C(F)OC(F)(F)F)c(Cl)c1` (stereo not drawn), the result was inactive.

On to `COC(=O)c1ccccc1S(=O)(=O)NC(=O)Nc1nc(C)nc(OC)n1`, for which the call was inactive.

For `O=[N+]([O-])/N=C1\NCCN1Cc1ccc(Cl)nc1`, the outcome was inactive.

By AC50 is commonly meant the midpoint of the concentration-response curve, whichever way the signal moves.
